Sensor-assay potency score (higher = more potent) data for 39 sequences are collected here from the OligoGym collection.
Note: reference of the scale not given here.

The first assay deals with FCHSD2. As to the kind of experiment: pooled miR-30 sensor sort-seq; sequence = guide strand. The note with it: shRNA.
The sequence TTCTGTTCTAGCTCTGCTCGGC displayed a sensor-assay potency score (higher = more potent) of -0.12.

TGCTTTAGCAGGTCCAACCGGG yielded a sensor-assay potency score (higher = more potent) of -0.504.

TTTAGCTAAATCTTTCACTGTC showed a sensor-assay potency score (higher = more potent) of 1.33.

In turn, TTCGGTATCTGCATTAAGCGAG showed a sensor-assay potency score (higher = more potent) of 0.0519.

Sequence TAGGAATAAACAACTTTGCAGG came in with a sensor-assay potency score (higher = more potent) of -0.656.

Consider TTATCTTCAAACTCTTCGCCTT, for which the sensor-assay potency score (higher = more potent) was -0.0794.

Take TTTCTGATTCTAACTGTCGGCT: the sensor-assay potency score (higher = more potent) is -0.5.

Consider TTTAAGCTTCTCACTGTCCTTG, for which the sensor-assay potency score (higher = more potent) came out at 0.228.

Sequence TAGCTTTGGAATTACACTCAGA displayed a sensor-assay potency score (higher = more potent) of -0.799.

TTTTCTTGCAAAAACAGCTGAA yielded a sensor-assay potency score (higher = more potent) of -0.0894.

On to TAACTTTACACTTGCCTTCTGT, for which the sensor-assay potency score (higher = more potent) was -0.129.

For TATCTTCAAACTCTTCGCCTTC, the sensor-assay potency score (higher = more potent) is -0.452.

In another assay the target is FCRL4. The assay is described as above. The conditions noted are these: shRNA.
In turn, TTATTTTGAAATTTGATCTAAA displayed a sensor-assay potency score (higher = more potent) of -0.106.

In turn, TAGGCTGAGAGTCTGTAGCTTT gave a sensor-assay potency score (higher = more potent) of 0.173.

Regarding TTCTCTGTTGCATAGAACTGAA, the sensor-assay potency score (higher = more potent) was -0.545.

TTGCATAGAACTGAAATCCATT showed a sensor-assay potency score (higher = more potent) of -0.778.

The sequence TGTTATTTGAACTTGCTTGTGG gave a sensor-assay potency score (higher = more potent) of 0.392.

In turn, TATTTGAACTTGCTTGTGGGAT gave a sensor-assay potency score (higher = more potent) of -0.378.

In the case of TAGAGCTGATCTTTCCAGCTGA, the sensor-assay potency score (higher = more potent) stood at 0.365.

For the sequence TTATCCTCTAGAAGTGTCCTGG, the sensor-assay potency score (higher = more potent) was determined as 0.145.

Regarding TACATCAACATACAACGACTGA, the sensor-assay potency score (higher = more potent) was -0.697.

TAGAACTGAAATCCATTGCAAG: the sensor-assay potency score (higher = more potent) is -0.914.

Sequence TAGACAACTGAGACATCCTTAT gave a sensor-assay potency score (higher = more potent) of -0.682.

For the sequence TTATTTGAACTTGCTTGTGGGA, the sensor-assay potency score (higher = more potent) is -0.64.

The target of the next assay is FER1L6. Described as above. The note with it: shRNA.
Turning to TTCTTCTGCTGTAACTAGGTGG, the sensor-assay potency score (higher = more potent) is -0.362.

In turn, TTTGTCTCCATCCTGTTCGTTG had a sensor-assay potency score (higher = more potent) of -0.562.

As to TAGAGTCTCACATAGAATCTGG, the sensor-assay potency score (higher = more potent) was -0.448.

The sequence TTAGTCAACAGTTTTGATCTTC returned a sensor-assay potency score (higher = more potent) of 0.643.

Take TAGCGAATCTGAAATATCGTGC: the sensor-assay potency score (higher = more potent) is 0.395.

With TTCTTCTATACTTTCTTCCAGG, the sensor-assay potency score (higher = more potent) was -0.684.

TAACTTTTTCTTCTGCTGCTGA showed a sensor-assay potency score (higher = more potent) of 0.239.

For the sequence TTGCTTGCACAGACCAACCAGC, the sensor-assay potency score (higher = more potent) is -0.415.

For TAAAATGACATCTTCAGTGTTC, the sensor-assay potency score (higher = more potent) amounted to 0.481.

TTTTCTGGTACAATCTCCGGGG returned a sensor-assay potency score (higher = more potent) of 0.181.

As for TTGACTATCTTTCGCAGCCTTG, the sensor-assay potency score (higher = more potent) was -0.891.

TTTTTCTGGTACAATCTCCGGG displayed a sensor-assay potency score (higher = more potent) of 0.00268.

The target in a further assay is FEZ1. The description is as above. The conditions noted are these: shRNA.
TTGTCTGTCAGAGCATCCCAAA: the sensor-assay potency score (higher = more potent) was -1.44.

Sequence TGAACCTCAATAAGCACCGTGA registered a sensor-assay potency score (higher = more potent) of -0.29.

For TTGCTCAGTGACCTCCTGCAGC, the sensor-assay potency score (higher = more potent) is -0.806.
